Test results reported in PubChem BioAssay (Tox21).
Values without a mark were called inactive. The source made the active and inactive calls. Calls come from the whole dose curve.
% is set by controls: 0 for no effect and ±100 for the full control effect.

The compounds below were run against Androgen receptor (Homo sapiens) (UniProt P10275) (assay: qHTS assay to identify small molecule agonists of the androgen receptor (AR) signaling pathway in the presence of an antagonist (AID 1259381; note: nearly all actives have a fitted effect of over 15% in size)). Settings: MDA-kb2 MMTV-luciferase, AR agonist + nilutamide, 16 h; series mostly up to 92.4 µM; activation: at the top concentration.
Androgen receptor (Homo sapiens), sequence (P10275 whole entry, looked up): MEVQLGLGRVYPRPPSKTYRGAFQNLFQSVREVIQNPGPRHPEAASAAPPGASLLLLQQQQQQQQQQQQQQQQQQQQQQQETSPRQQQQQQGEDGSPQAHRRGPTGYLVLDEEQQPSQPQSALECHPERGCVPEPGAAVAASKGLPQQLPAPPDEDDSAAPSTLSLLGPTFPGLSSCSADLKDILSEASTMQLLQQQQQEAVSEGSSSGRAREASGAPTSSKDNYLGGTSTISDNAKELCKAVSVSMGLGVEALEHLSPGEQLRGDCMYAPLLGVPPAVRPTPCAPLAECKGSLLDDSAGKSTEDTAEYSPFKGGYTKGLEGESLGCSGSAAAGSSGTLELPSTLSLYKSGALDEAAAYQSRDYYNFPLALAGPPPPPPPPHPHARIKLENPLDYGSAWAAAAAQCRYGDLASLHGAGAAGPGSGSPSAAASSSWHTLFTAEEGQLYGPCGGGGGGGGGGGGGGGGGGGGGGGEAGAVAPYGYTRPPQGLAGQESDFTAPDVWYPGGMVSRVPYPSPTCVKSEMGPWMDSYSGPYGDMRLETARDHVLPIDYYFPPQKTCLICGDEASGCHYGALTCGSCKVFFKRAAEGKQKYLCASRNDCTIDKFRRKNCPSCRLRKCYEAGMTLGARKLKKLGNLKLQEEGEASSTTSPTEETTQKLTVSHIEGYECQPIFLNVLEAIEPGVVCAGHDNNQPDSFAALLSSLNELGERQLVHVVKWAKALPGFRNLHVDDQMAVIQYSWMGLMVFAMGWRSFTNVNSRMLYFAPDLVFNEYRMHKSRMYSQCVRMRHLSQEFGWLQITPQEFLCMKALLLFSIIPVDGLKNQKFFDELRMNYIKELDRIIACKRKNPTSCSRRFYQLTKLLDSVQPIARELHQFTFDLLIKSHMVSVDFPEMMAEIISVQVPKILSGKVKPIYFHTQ
Text: National Center for Advancing Translational Sciences [NCATS] NIH Chemical Genomics Center [NCGC] U.S. Environmental Protection Agency [EPA] National Institutes of Environmental Health Sciences [NIEHS] National Toxicology Program [NTP] Assay overview: Androgen receptor (AR) is an important member of nuclear receptor family. Its signaling plays a critical role in AR-dependent prostate cancer and other androgen related diseases. Considerable attention has been given in the past decades to develop methods to study and screen for the environmental chemicals that have the potential to interfere with metabolic homeostasis, reproduction, developmental and behavioral functions. Therefore AR binding assay for screening against androgen agonists and antagonists can be used to identify potential endocrine disruptors. MDA-kb2 cells (from ATCC, deposited by Wilson et al.) are human breast carcinoma cells that were stably transfected with a luciferase reporter gene under control of the MMTV promoter that contains response elements for both androgen receptor (AR) and glucocorticoid receptor (GR). This particular screening for measuring luciferase reporter gene activity using MDA-kb2 cells against Tox21 10K library compounds is a confirmation study on agonist mode screening in the presence of AR-antagonist compound (Nilutamide) at 3.0uM final concentration.
Assay Protocol Summary: MDA-kb2 cells (cells cultured without CO2) were dispensed at 3,000 cells/well in 4uL of culture medium into white wall/solid-bottom 1536-well plates (Corning Life Sciences, Corning, NY) using a Multidrop Combi (Thermo Fisher Scientific Inc., Waltham, MA) dispenser. The assay plates were incubated at 37C and 0% CO2 for 5hr. One uL of 3.0uM (final concentration) Nilutamide or assay buffer was added using two separate tips of Flying Reagent Dispenser (FRD, Aurora Discovery, San Diego, CA). Then 23nL of compounds dissolved in DMSO at 15 concentrations and positive controls were transferred to the assay plates using a Pintool station (Wako, San Diego, CA). The assay plates were incubated at 37C and 0% CO2 for 16hr. For luciferase read, 4uL/well ONE-Glo reagent (Promega Corporation, Madison, WI) was added to each well of the assay plates using FRD. After 30min incubation at room temperature, the luminescence signal was measured using a ViewLux plate reader (PerkinElmer, Shelton, CT).
For CN(C)c1ccc(C2(c3ccc(N(C)C)cc3)OC(=O)c3cc(N(C)C)ccc32)cc1, the “activation” value was 2.05%. Nc1nc2ccccc2n1Cc1ccc(F)cc1 was tested, and the “activation” value was -11.2% [at 42.5 µM]. In the case of N=C1C=CC(=C(c2ccc(N)cc2)c2ccc(N)cc2)C=C1, the “activation” value is reported as -10.2%. With OCc1c[nH]c2ccccc12 the “activation” value was 0.907%. In the case of CCCN(CCC)C(=O)C(CCC(=O)OCCCN1CCN(CCOC(=O)Cc2c(C)n(C(=O)c3ccc(Cl)cc3)c3ccc(OC)cc23)CC1)NC(=O)c1ccccc1 (stereo not given), the “activation” value is reported as -2.29% [at 42.5 µM]. For CCCCCCCCCCn1cc[n+](CCCCCCCCCC)c1C, the “activation” value was -10.1%. In the case of COc1cc(-c2nc(NC(=O)c3cc4cc(C)cc(C)c4n3CC(=O)O)sc2CCC2CCCCC2)c(OC)cc1Cl, the “activation” value is reported as -6.89%. For CC[C@H](c1ccc(O)cc1)[C@@H](CC)c1ccc(O)cc1, the Potency was “inactive”. With CCCCC(CC)CN=C(N)NC(N)=NCCCCCCN=C(N)NC(N)=NCC(CC)CCCC (stereo not given) the “activation” value was -9.83% [at 42.5 µM]. For Cc1cc(O)c2ccccc2c1O, the “activation” value was -10.8% [at 42.5 µM]. O=C(c1ccc(F)cc1)C1CCN(CCn2c(=O)[nH]c3ccccc3c2=O)CC1 was tested, and the “activation” value was 0.226% [at 42.5 µM]. For CCCCCCCCCCCCCCCCCC[N+](C)(C)C, the “activation” value was -9.68%. With CCc1cc(Cc2cc(CC)cc(C(C)(C)C)c2O)c(O)c(C(C)(C)C)c1 the “activation” value was -10.5%. With CCCCCCCCCCCCCC[P+](CCCC)(CCCC)CCCC (tested in a mixture with another compound) the “activation” value was -5.93%. In the case of Clc1ccc2nsnc2c1NC1=NCCN1, the “activation” value is reported as 0.0037% [at 42.5 µM]. Oc1ccc(N=Nc2ccccc2)cc1 was tested, and the “activation” value was 2.88%. CCCCCCCCCCCCCCCCCC[N+](C)(C)Cc1ccccc1 was tested, and the “activation” value was -11.2%. In the case of CSc1ccc(/C=C2/C(C)=C(CC(=O)O)c3cc(F)ccc32)cc1, the “activation” value is reported as 0.611% [at 42.5 µM]. In the case of CCOC(=O)c1nc(C(Cl)(Cl)Cl)n(-c2ccc(Cl)cc2Cl)n1, the “activation” value is reported as -1.42%. CC(C)C(C)(C)C(C)(C)C(C)(C)S was tested, and the “activation” value was 8.26%. For CCc1oc2ccccc2c1C(=O)c1cc(Br)c(O)c(Br)c1, the “activation” value was -2.6% [at 42.5 µM]. With Clc1ccc2cc3ccccc3cc2c1 the “activation” value was 1.46%. Compound [O-][n+]1ccccc1SSc1cccc[n+]1[O-] has an activation of -7.58% [at 19 µM]. CCCCCCCCNC(C)C(O)c1ccc(SC(C)C)cc1 (stereo not given) was tested, and the “activation” value was -10.8% [at 42.5 µM]. With Cc1ccc(O)c2ncccc12 the “activation” value was -7.93% [at 42.5 µM]. For Cc1cc(O)c(C(C)(C)C)cc1C(C)(C)C, the “activation” value was 3.37%. O=c1[nH]sc2cc(Cl)ccc12 was tested, and the “activation” value was -3.04% [at 42.5 µM]. With CCCCCCCCCOC(=O)c1ccc(O)cc1 the “activation” value was -4.12%. With C[C@@H](NCCCc1cccc(C(F)(F)F)c1)c1cccc2ccccc12 the “activation” value was -6.57% [at 42.5 µM]. In the case of O=C(O)c1ccc(Cl)c(Cl)c1, the “activation” value is reported as 1.52%. Cc1cc(O)c(Cl)c(C)c1Cl was tested, and the “activation” value was 0.331%. COC(=O)C1=C(C)NC(C)=C(C(=O)OCCc2ccc(N3CCN(C(c4ccccc4)c4ccccc4)CC3)cc2)C1c1cccc([N+](=O)[O-])c1 (stereo not given) was tested, and the “activation” value was -0.0802% [at 42.5 µM]. For CCCC(=O)OC[C@@H](OC(=O)CCC)[C@@H](OC(=O)CCC)[C@H](Cn1c2nc(=O)[nH]c(=O)c-2nc2cc(C)c(C)cc21)OC(=O)CCC, the “activation” value was -8.62% [at 42.5 µM]. For CN(C)C(=O)C1(N2CCCCC2)CCN(CC[C@@]2(c3ccc(Cl)c(Cl)c3)CN(C(=O)c3ccccc3)CCO2)CC1, the “activation” value was -9.03%. With O=C(Nc1cccc([N+](=O)[O-])c1)c1cc2ccccc2cc1O the “activation” value was -10.5%. With CCC(CN)=C(c1ccccc1)c1ccccc1 the “activation” value was -9.59% [at 42.5 µM]. In the case of O=C1CCCc2c1cc1ccc3cccc4ccc2c1c34, the “activation” value is reported as 0.0522%. For O=C(Oc1ccccc1)c1ccccc1C(=O)Oc1ccccc1, the “activation” value was -7.12%. CCCCCCOC(=O)c1ccc(O)cc1 was tested, and the Potency was “inactive”. In the case of COC(=O)c1cc(Cl)ccc1OC, the “activation” value is reported as -0.597% [at 42.5 µM].
